From PubChem BioAssay AID1159602 (The Scripps Research Institute Molecular Screening Center, 2016) come the findings set out here.

Molecules are shown by their SMILES. Among all 22,000 compounds or so, about 220 (1%) were called active. No stated cut-off is given here; in the data, active means inhibition above about 35%; inactive means the rest. Shown is part of a subset that was picked to be rich in actives.

By inhibition is commonly meant the relative decrease from the control value, in per cent.

In the experiment the target is Mitogen-activated protein kinase kinase kinase 5 (Homo sapiens) (UniProt Q99683). The experiment can be described thus: blockers of MAP3K5 kinase activity – biochemical, AlphaScreen, primary screen (AID 1159602).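 Further: 0% = median of compound wells and 100% = no enzyme.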 To be noted: AlphaScreen MKK6 phosphorylation by ASK1, luminescence; at 7.44 µM; hits give high values. On the technique in general: Bead proximity is the source of the signal in Alpha formats.
Mitogen-activated protein kinase kinase kinase 5 (Homo sapiens), sequence (Q99683 whole entry, looked up): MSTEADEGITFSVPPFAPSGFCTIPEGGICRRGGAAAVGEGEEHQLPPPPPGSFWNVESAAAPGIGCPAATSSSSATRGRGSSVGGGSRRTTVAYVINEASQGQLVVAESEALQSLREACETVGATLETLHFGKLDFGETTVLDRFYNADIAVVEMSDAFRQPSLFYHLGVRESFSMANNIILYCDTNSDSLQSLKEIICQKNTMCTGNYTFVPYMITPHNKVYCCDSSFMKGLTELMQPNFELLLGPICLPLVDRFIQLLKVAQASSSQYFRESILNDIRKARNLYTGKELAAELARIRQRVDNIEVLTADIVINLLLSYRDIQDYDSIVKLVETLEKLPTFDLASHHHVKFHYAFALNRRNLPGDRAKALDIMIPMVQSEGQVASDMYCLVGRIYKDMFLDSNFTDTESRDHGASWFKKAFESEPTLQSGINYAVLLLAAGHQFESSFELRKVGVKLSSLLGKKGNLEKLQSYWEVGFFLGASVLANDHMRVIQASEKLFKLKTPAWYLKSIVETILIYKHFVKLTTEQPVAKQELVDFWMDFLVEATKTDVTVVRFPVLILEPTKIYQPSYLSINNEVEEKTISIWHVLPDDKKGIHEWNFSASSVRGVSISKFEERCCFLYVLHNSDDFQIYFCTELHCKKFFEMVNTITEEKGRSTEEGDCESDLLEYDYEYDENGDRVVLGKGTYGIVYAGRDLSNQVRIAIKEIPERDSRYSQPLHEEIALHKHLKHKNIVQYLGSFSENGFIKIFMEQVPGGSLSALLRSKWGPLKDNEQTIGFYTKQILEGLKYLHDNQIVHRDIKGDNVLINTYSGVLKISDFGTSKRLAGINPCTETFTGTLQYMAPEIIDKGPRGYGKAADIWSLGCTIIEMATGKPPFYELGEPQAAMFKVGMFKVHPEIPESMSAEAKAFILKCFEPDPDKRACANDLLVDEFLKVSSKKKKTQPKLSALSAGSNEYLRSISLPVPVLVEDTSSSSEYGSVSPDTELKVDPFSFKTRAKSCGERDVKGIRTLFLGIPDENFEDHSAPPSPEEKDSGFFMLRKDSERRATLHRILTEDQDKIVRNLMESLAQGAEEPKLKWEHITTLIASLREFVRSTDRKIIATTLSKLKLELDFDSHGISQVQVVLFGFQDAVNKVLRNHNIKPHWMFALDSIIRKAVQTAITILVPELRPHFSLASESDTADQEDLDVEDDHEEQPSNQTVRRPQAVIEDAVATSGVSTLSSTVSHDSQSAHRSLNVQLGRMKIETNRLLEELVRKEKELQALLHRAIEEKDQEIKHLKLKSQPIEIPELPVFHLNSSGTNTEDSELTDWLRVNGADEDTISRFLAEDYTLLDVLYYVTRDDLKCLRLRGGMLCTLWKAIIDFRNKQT
In the case of `Cc1nn(C)c(C)c1-c1nc(NCCc2ccc(O)cc2)c2ncn(CCN3CCCC3=O)c2n1`, the inhibition is -10.9% (inactive).

For `Cc1nn(C)c(C)c1-c1nc(C(=O)NCCc2ccc(O)cc2)cs1`, the inhibition is 4.91% (inactive).

Regarding `Oc1ccc(CCNc2nc(Nc3ccccn3)nc3nc[nH]c23)cc1`, the inhibition is -9.99% (inactive).

As for `O=C1CCCN1CCn1cnc2c(Nc3ccc(N4CCOCC4)cc3)nc(Nc3ccccc3)nc21`, the inhibition is 13.9% (inactive).

In the case of `Nc1cccc(-c2ccc(C(=O)NCc3nc4ccccc4[nH]3)s2)c1`, the inhibition was 7.11% (inactive).

`c1ccc(CN2CCC(Nc3nc(-c4csc5ccccc45)nc4c3ncn4C3CCCCC3)CC2)cc1`: the inhibition was -20.4% (inactive).

Take `O=C(NCCN1CCOCC1)c1cccc(-n2ncc3cc(Nc4ccccc4F)ccc32)n1`: the inhibition is -7.35% (inactive).

For the molecule `COc1nc(N)nc(-c2csc3ccccc23)n1`, the inhibition was 2.99% (inactive).

As to `CC(=O)c1cccc(-c2ccc(C(=O)Nc3ccccc3)s2)c1`, the inhibition was -3.18% (inactive).

Consider `O=C(Nc1cccc(Cl)c1N1CCC(N2CCCCC2)CC1)c1ccc(Br)o1`, for which the inhibition was 9.68% (inactive).

As for `c1cnc(Nc2nc(NCc3cccnc3)c3ncn(C4CCCCC4)c3n2)nc1`, the inhibition was 5.63% (inactive).

Take `Cc1cccc(CC(=O)Nc2cnn(-c3cccc(C(=O)Nc4ccc(N5CCOCC5)cc4)c3)c2)c1`: the inhibition is 16.2% (inactive).

Regarding `c1cn(-c2ccc(Nc3nc4ncnc(NC5CC5)c4[nH]3)cc2)cn1`, the inhibition is 18.6% (inactive).

With `COc1ccc(CCNc2nc(-c3ccccc3)nc3c2ncn3CCN2CCCC2=O)cc1`, the inhibition was -23.4% (inactive).

Turning to `CC(C)[C@@H](O)C(=O)N1CCC[C@@H]1C(=O)Nc1ccc2[nH]ncc2c1`, the inhibition was 4.14% (inactive).

Turning to `O=C1CCCN1CCCNc1nccc(NC2CCN(Cc3ccccc3)CC2)n1`, the inhibition is -6.87% (inactive).

With `O=C(NCCN1CCOCC1)c1csc(N2CCC(N3CCOCC3)CC2)n1`, the inhibition is -5.25% (inactive).

Take `COc1cc(Nc2ncnc3c2nc(N2CCN(Cc4ccc5c(c4)OCO5)CC2)n3C(C)C)cc(OC)c1OC`: the inhibition was 10.6% (inactive).

For `c1ccc(CCCNc2nccc(Nc3ccncn3)n2)cc1`, the inhibition is 12.3% (inactive).

For `O=C(Cc1cn(-c2ccc(N3CCC(N4CCOCC4)CC3)nn2)c2ccccc12)NCCCN1CCCC1=O`, the inhibition is -20.2% (inactive).

As to `c1ccc(-n2cnc(-c3ccnc(Nc4ccc(N5CCOCC5)cc4)c3)n2)cc1`, the inhibition was 9.1% (inactive).

`O=C1CCCN1CCn1cnc2c(NC3CC3)nc(NCc3ccc4c(c3)OCO4)nc21`: the inhibition is -15.8% (inactive).

As for `CCN(CC)CCNC(=O)c1ccc(Nc2cc(Nc3ccccc3C(=O)NC)c(C(F)(F)F)cn2)c(C)c1`, the inhibition was -5.11% (inactive).

In the case of `Cc1noc(C)c1-c1cc(C(=O)NCc2cccc(C(F)(F)F)c2)ccn1`, the inhibition is 1.72% (inactive).
